High-throughput results: PubChem BioAssay, National Center for Advancing Translational Sciences (NCATS)
Compounds with a hit are over-represented: about 11% of the library has one in this group of screens.
Vaccinia mCherry = vaccinia inhibition (mCherry reporter); Vaccinia virus mCherry reporter infection, fluorescence; Potency, µM (doses to about 36.5 µM), without a hit: top-dose activity change, negative = inhibition, most hits filed as inhibitors; 0.63% of 310,000 active; AID 720579; calls by dose curve; tested in A549 cells; note: % is set by controls: 0 for no effect and ±100 for the full control effect; nearly all actives have a fitted effect of over 35% in size
Pf growth 48h = inhibits P. falciparum growth in the first generation, 48 h; P. falciparum luciferase growth in erythrocytes, 48 h; Potency, µM (titrated, usually from 28.7 µM), inactives show at the top dose activity change, negative = inhibition, actives largely listed as inhibitors; 5.9% of 310,000 active; AID 504832; note: % is set by controls: 0 for no effect and ±100 for the full control effect
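A one-generation exposure of luciferase-tagged malaria parasites in RPMI 1640/Albumax erythrocyte culture, 37 C and 5% CO2. Inhibition is inferred from decreased luminescence after adding detection reagent.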
HCV inh = blocks hepatitis C virus. 3.4% of 340,000 active. Huh7.5.1 HCVcc-Cre infection, luciferase reporter, 44 h. Potency, µM (top dose mostly 41.8 µM), without a hit: top-dose activity change, negative = inhibition, most hits filed as inhibitors; note: % is set by controls: 0 for no effect and ±100 for the full control effect
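Reporter virus HCVcc-Cre (~0.5 moi) infects cells exposed to compound; seeding density 1,000 cells/well with 4 h settling beforehand. Luminescence, 15 sec read, taken 44 h post-infection following a 15 min RT substrate incubation.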
Pf growth 96h = P. falciparum growth inhibition at 96 hours; P. falciparum luciferase reporter growth, 96 h; Potency, µM (series often up to 28.7 µM), for inactives: at the top dose activity change, negative = inhibition, hits mostly inhibitors; 6.9% of 320,000 active; AID 504834; note: % is set by controls: 0 for no effect and ±100 for the full control effect
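96 h incubation, 37 C, 5% CO2, of luciferase-reporter P. falciparum-infected RBCs (2% hematocrit, 0.05% parasitemia final) with test compounds; endpoint luminescence.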
NS1 function inh = influenza NS1 inhibition; AID 2326; 0.4% of 270,000 active; Potency, µM (top dose mostly 46.1 µM), for the others: top-dose activity, positive = more growth; calls by dose curve; note: actives are rising curves; nearly all actives have a fitted effect of over 50% in size
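Recovery from NS1-induced slow growth read by OD600 in budding yeast switched to galactose assay medium (pH 6.0, -URA) at 1:100 dilution. Compound 23 nl per well; the matching strain lacking NS1 serves as control.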
VACV Venus inh = vaccinia inhibition (Venus reporter) | Vaccinia virus Venus reporter expression, fluorescence | Potency, µM (highest dose often 36.5 µM), inactives show at the highest dose activity change, negative = inhibition, actives largely listed as inhibitors | 0.46% of 330,000 active | AID 720580; calls by dose curve; tested in A549 cells; note: % is set by controls: 0 for no effect and ±100 for the full control effect; nearly all actives have a fitted effect of over 30% in size
* marks the source's active call; other numbers are inactive results; i = inactive; ? = inconclusive; nt = not tested or not shown; [ ] = dose if it differs, or a comment. Unless noted, calls come from the whole dose curve; as a rule, active = well fitted inhibition curve with a large enough effect; inconclusive = small, poorly fitted or top-dose-only effect, or another doubt; inactive = no such curve, though single readings can be large or run the other way. Potency is the fitted concentration of half-maximal effect.

SMILES	Vaccinia mCherry	Pf growth 48h	HCV inh	Pf growth 96h	NS1 function inh	VACV Venus inh
CCOC(=O)C1(Cc2ccccc2Cl)CCN(C(=O)c2cnccn2)CC1	i	7.2%	2.3%	9.28µM*	-11.0%	-11.1%
Cc1cc(S(=O)(=O)NCc2ccccc2)ccc1OCC(=O)NCc1ccccn1	-14.8%	-6.1%	-8.5%	9.28µM*	-0.5%	-1.5%
O=C(COc1ccc(S(=O)(=O)NC2CCCCC2)cc1)NC1CCCCC1	nt	14.7µM*	0.7%	?	-2.2%[9.22 µM]	?
COc1ccccc1NS(=O)(=O)c1cc(NC(=O)Cc2n[nH]c(=O)c3ccccc23)ccc1Cl	-8.3%	nt	3.16µM*	nt	nt	-14.1%
O=C(CCS(=O)(=O)c1ccc(Br)cc1)NC1CCCCCC1	nt	-5.0%	7.0%	11.7µM*	-3.7%	nt
CCCN1CCC(=O)N([C@H](CSc2ccc(C)cc2)Cc2ccccc2)CC1	i	9.28µM*	-3.4%	5.86µM*	4.0%	-17.3%
Cc1ccc(NC(=O)CNS(=O)(=O)c2cccs2)cc1F	-14.2%	32.3%	5.8%	nt	6.1%	-15.0%
CCc1ccc(NC(=O)C2CCN(C(=O)N3CCOc4ccccc43)CC2)cc1	-22.0%	?	?	7.3%	1.5%	?
CCn1c2ccccc2c2cc(NC(=O)c3coc(=O)c(Br)c3)ccc21	nt	6.0%	nt	30.9%	4.4%	nt
COc1ccc(CN(Cc2cccnc2)C(=S)NCCc2ccccc2)cc1OC	nt	?	19.1%	14.7µM*	?	nt
COc1ccc(NC(=O)CCCN2C(=O)C3CC=CCC3C2=O)cc1 (stereo not drawn)	i	12.6%	nt	10.4µM*	-0.3%	-8.6%
CCc1ccccc1NC(=O)CNC(=O)CCC(=O)c1cc(C)sc1C	i	nt	nt	nt	nt	-21.5%
Cc1cccc(N2CCN(C(=O)c3cccs3)CC2)c1C	i	-4.3%	-4.5%	10.4µM*	-54.4%	-9.3%
COc1ccc(-c2nc(CSCC(=O)NC3CCN(Cc4ccccc4)CC3)c(C)o2)cc1OC	nt	?	5.0%	10.4µM*	-1.7%	nt
Cc1ccc(-c2nnc(SCC(=O)Nc3nc4c(s3)CCCC4)n2C)cc1	nt	9.4%	14.3%	?	-2.2%	nt
Nc1ncc(Br)cc1S(=O)(=O)NCCC(=O)NC1CCCCC1	3.3%[7.34 µM]	3.3%	-3.4%	-11.9%	5.2%	6.6%[7.34 µM]
Clc1ncnc2scc(-c3ccc(Br)cc3)c12	?	0.828µM*	?	0.329µM*	-3.6%	-10.0%
O=[N+]([O-])c1ccc(/C=N/NC2=NS(=O)(=O)c3ccccc32)cc1	nt	31.8%	3.2%	-7.2%	nt	nt
Cc1cc(C(=O)Nc2cc(C(F)(F)F)ccc2N2CCOCC2)no1	i	?	nt	?	-11.7%	-18.2%
COc1ccc(C)cc1NC(=O)COC(=O)c1c(C)nn(-c2ccccc2)c1C	nt	?	12.6µM*	-27.0%	nt	nt
Clc1ccc(-n2nnnc2-c2cnc3ccccc3c2-c2ccccc2)cc1	-25.6%	5.22µM*	?	10.4µM*	-1.2%	-18.4%
O=C1CCN(CCCN2CCC(=O)N(Cc3ccccc3)C2=S)C(=S)N1Cc1ccccc1	i	nt	nt	nt	nt	-18.1%
O=C(COc1ccccc1/C=C\c1[nH]c(=O)[nH]c(=O)c1[N+](=O)[O-])Nc1ccccc1	i	-24.7%	24.8%	21.5%	nt	-7.5%
CC1CCN(C(=O)c2cc(Cl)ccc2NC(=O)c2ccco2)CC1	2.1%	6.5%	-12.7%	2.33µM*	3.3%	-9.3%
CCn1c(/C=C/c2ccccc2Cl)nc2ccccc2c1=O	-26.8%	1.85µM*	-18.0%	1.65µM*	-32.1%	-13.3%
SMILES	Vaccinia mCherry	Pf growth 48h	HCV inh	Pf growth 96h	NS1 function inh	VACV Venus inh
Cc1cc(C)c2c(c1)-c1c(ssc1=S)C(C)(C)N2C(=O)CSc1nncn1C	nt	4.65µM*	12.6µM*	?	7.5%	?
COc1ccc(CCNC(=O)c2c([S-])n(-c3ccc(C)cc3)c3cccc[n+]23)cc1	-17.9%	?	11.2µM*	10.4µM*	-3.9%	-13.2%
CC1=C(C(=O)OC(C)C)C(c2ccc(Cl)cc2)n2c(s/c(=C\c3ccc(OCC(=O)O)cc3)c2=O)=N1 (stereo not drawn)	nt	11.7µM*	-10.6%	7.38µM*	?	nt
O=C(CCN1CCc2ccccc2C1)c1ccc2c(c1)OCCO2	nt	12.8%	10µM*	?	-57.4%	nt
COc1ccccc1NC(=S)N(CCN1CCOCC1)Cc1ccccc1F	-12.5%	0.0%	8.9%	21.5%	-3.8%	-13.3%
COc1cccc(-n2c(SCC(N)=O)nnc2-c2c[nH]c3ccccc23)c1	i	nt	5.4%	11.7µM*	6.3%	-17.5%
OCc1ccccc1CN1CCCCCC1	i	nt	5.1%	nt	nt	-4.8%
COc1cc(/C=C/C(=O)OCC(=O)Nc2nnc(-c3ccccc3)o2)cc(OC)c1OC	-10.9%	13.9%	2.2%	?	nt	-19.9%
COCCNC(=O)C1CCCN(C(=O)c2cc(C(C)(C)C)nn2C)CC1 (stereo not drawn)	52.2%	nt	nt	nt	nt	4.9%
COc1ccccc1N(C)S(=O)(=O)c1ccc(C(=O)Nc2cccc(S(=O)(=O)N3CCOCC3)c2)cc1	nt	nt	10µM*	nt	nt	nt
Cc1cccc(CN2CCN(c3ccc(Cl)cc3)CC2)c1	-8.2%	32.1%	-13.5%	?	nt	-5.2%
C=Cn1ccnc1P(=S)(c1ccccc1)c1nccn1C=C	-8.8%	-8.8%	20.4%	-17.0%	nt	-1.2%
O=C1CCN(CCc2ccccc2)CCN1[C@H](CSc1ccccc1)Cc1ccccc1	-22.8%	?	-19.9%	?	-46.9%	-28.5%
C=CCOc1cccc(C2C(C(=O)c3ccc(C)o3)=C(O)C(=O)N2CCN(C)C)c1 (stereo not drawn)	?	-13.5%	2.0%	3.7µM*	-1.6%	-13.8%
O=C(Cn1nnc(-c2ccccc2NC(=O)C2CC2)n1)NC1CCCCC1	i	-16.2%	?	nt	-11.3%	-14.5%
CCOCCCNC(=O)CSc1nc2nc(C)c(Cc3ccccc3)c(C)n2n1	-20.4%	1.3%	1.7%	4.65µM*	nt	20.6%
COc1ccccc1C(=O)Nc1ccccc1N1CCN(C(=O)c2ccc(Cl)cc2)CC1	i	8.28µM*	?	?	9.4%	-16.4%
COc1ccc(CN(C)CC2CCCN(CCc3ccc(F)cc3)C2)cc1OC (stereo not drawn)	nt	?	?	4.65µM*	23.9%	nt
CC1CCN(c2ccc(-c3ccc(NC(=O)C(F)(F)F)cc3)nn2)CC1	-19.8%	50.8%	-16.4%	45.1%	-3.6%	-8.5%
CC(=O)N(c1ccc(Cl)cc1)c1c[nH]c2ccccc12	-13.8%	11.7µM*	4.1%	6.57µM*	1.6%	-26.2%
O=C(CCn1c(=S)oc2ccccc21)Nc1ccccc1F	i	-26.1%	-13.6%	5.1%	nt	-8.6%
COc1ccc(Nc2cc(C(=O)NCc3cccnc3)c3ccccc3n2)c(OC)c1	nt	10.8%	nt	?	nt	nt
CC(c1ccco1)N(C(=O)C12CC3CC(CC(C3)C1)C2)c1ccccn1 (stereo not drawn)	-7.0%	?	-1.5%	14.3%	-16.3%	-3.8%
S=C(NCCCc1ccccc1)Nc1ccccc1	-13.4%	?	-7.5%	-4.7%	-49.6%	-14.5%
COc1cccc(NC(=O)CCCN2C(=O)C3CC=CCC3C2=O)c1 (stereo not drawn)	-16.6%	52.2%	-1.9%	43.0%	8.8%	-17.7%
COc1ccc(-n2c(=O)c(CCC(=O)N(C)Cc3ccccc3C)nc3ccccc32)cc1	nt	10.4µM*	?	8.28µM*	nt	nt
